Rows were chosen to be rich in hits. Some 19% of all compounds tested hit in one or more screens of this group.
HT1080NT lethal: kills 2HG-producing HT-1080-NT fibrosarcoma cells; HT-1080-NT fibrosarcoma viability, CellTiter-Glo ATP luminescence, 48 h; Potency, µM (highest dose often 46.1 µM), for the others: at the top dose activity, negative = less viability, hits mostly cytotoxic; 360,000 compounds, 1.6% hits;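 also: NT is the 2HG producing partner of a matched IDH1 knockdown line; 0% = DMSO-treated cells and -100% = media-only wells without cells; nearly all actives have a fitted effect of over 55% in size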
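Compounds were tested in concentration-response format on HT-1080-NT cells for 48 hours at 37 degrees C. Cell viability came from CellTiter-Glo luminescence; curves were classified by r2, response magnitude and activity.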
KB-3-1 cytotox: KB-3-1 parental cell cytotoxicity. AID 1347075. Potency, µM (highest dose often 46.1 µM), usual class: cytotoxic. KB-3-1 viability, CellTiter-Glo ATP luminescence, 72 h. 400,000 compounds, 1.4% hits; also: nearly all actives have a fitted effect of over 60% in size
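Viability of parental KB-3-1 cells, measured by CellTiter-Glo luminescence, followed a 72 h incubation at 37 °C with pinned compounds in phenol-red-free DMEM containing 10% FBS.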
TDP1 cell noCPT: qHTS for Inhibitors of human tyrosyl-DNA phosphodiesterase 1 (TDP1): qHTS in cells in absence of CPT. Potency, µM (top dose mostly 46.2 µM), for inactives: top-dose activity change, negative = growth inhibition, hits mostly inhibitors. DT40 Tdp1-/- hTDP1 cells, no CPT, ATP luminescence, 48 h. 420,000 compounds, 15% hits; also: nearly all actives have a fitted effect of over 55% in size
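Readout: luminescence from CellTiter-Glo after 30 min in the dark at RT. Cells: DT40 Tdp1-/- with stable hTDP1, 400/well. Exposure: compounds alone, ≥48 hr, 37 °C.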
KB-V1 cytotox: KB-V1 MDR subline cytotoxicity. KB-V1 MDR cells viability, CellTiter-Glo, 72 h. Potency, µM (top dose mostly 46.1 µM), most hits filed as cytotoxic. 400,000 compounds, 3.4% hits. AID 1347076; also: nearly all actives have a fitted effect of over 60% in size
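KB-V1, DMEM (no phenol red) + 10% FBS; cpd pin-transferred, titration series; 72 h, 37 degrees C; CellTiter-Glo, luminescence. Data normalized, curve-fit.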
HT1080 IDH1KD tx: toxicity to HT-1080 IDH1 knockdown cells (counter line); HT-1080 IDH1 knockdown viability, ATP luminescence, 48 h; Potency, µM (top dose mostly 46.1 µM), for the others: top-dose activity, negative = toxicity, usual class: cytotoxic; 360,000 compounds, 2% hits; AID 686971;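 also: 0% = DMSO wells and -100% = cell-free medium wells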
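Cytotoxicity counter-line: IDH1KD HT-1080, 48 h, CellTiter-Glo. Curves classed by r2, magnitude and activity.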
TDP1 cell CPT: growth inhibition of DT40 Tdp1-/-;hTDP1 cells with camptothecin (screen for TDP1 inhibitors); chicken DT40 Tdp1-/-;hTDP1 cells + 20 nM CPT, ATP luminescence, 48 h; Potency, µM (doses to about 46.2 µM), for inactives: top-dose activity change, negative = growth inhibition, actives largely listed as inhibitors; 420,000 compounds, 12% hits; AID 686979; also: nearly all actives have a fitted effect of over 55% in size
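Chicken DT40 Tdp1-/- cells stably complemented with human TDP1 were seeded at 400 cells/well in medium containing 20 nM camptothecin, exposed to pin-transferred compounds, and grown at 37 °C for at least 48 hr. Viability was read as ATP luminescence.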
* marks the source's active call; other numbers are inactive results; i = inactive; ? = inconclusive; / = not tested or not shown; [ ] = dose if it differs, or a comment. Calls follow the shape of the dose curve; as a rule, active = well fitted curve in the direction sought with a large enough effect; inconclusive = small, poorly fitted or top-dose-only effect, or another doubt; inactive = no such curve, though single readings can be large; an effect the other way counts as inactive or inconclusive. Unless noted, % is scaled to controls: 0 for no effect and ±100 for the full control effect; potency is read from the fitted curve at half-maximal effect.

SMILES | HT1080NT lethal | KB-3-1 cytotox | TDP1 cell noCPT | KB-V1 cytotox | HT1080 IDH1KD tx | TDP1 cell CPT
COc1ccc(C)cc1NC(=O)CCn1nc(C)cc1C | / | i | ? | i | / | -27%
O=C(CSc1nc(=O)n(Cc2cccnc2)c2c1CCC2)Nc1cccc(Cl)c1 | / | i | ? | i | / | -26%
CCN(CC)C1Oc2cc3c(cc2C(c2cccc(OC)c2O)C1C)OCO3 (stereo not drawn) | ? | ? | 23µM* | ? | ? | ?
COc1ccc(Cl)cc1NC(=O)CCS(=O)(=O)c1cccc2nonc12 | / | i | ? | i | / | ?
O=C(CN(Cc1ccc(Cl)c(Cl)c1)S(=O)(=O)c1ccccc1)N/N=C\c1ccc2c(c1)OCO2 | ? | ? | ? | 21µM* | -6%[9.24 µM] | ?
N#Cc1ccc(C(C(=O)NC2CCCCC2)n2c(=O)c(-c3ccccc3)nc3ccccc32)cc1 (stereo not drawn) | -2% | i | ? | i | 2% | ?
C#CCNC(=O)C[C@@H]1C[C@@]2(C(=O)OCC)CCCC=C2N(Cc2ccc(Cl)cc2Cl)C1=O | 1% | i | ? | ? | 5% | ?
COc1ccc(C)cc1NC(=O)CSc1nnc(-c2cc3cccc(OC)c3o2)n1N | ? | i | 16µM* | i | ? | ?
Cc1ccc2oc(-c3cccc(NC(=O)c4ccccn4)c3)nc2c1 | 14% | i | ? | i | 15% | ?
N#C/C(=N/Nc1ccc(OC(F)(F)F)cc1)C(N)=S | 23µM* | ? | 1.6µM* | ? | 16µM* | 2.3µM*
Nc1ncnc2c1ncn2C1OC(CO)C2OC21 (stereo not drawn) | ? | i | -16% | i | 16% | -12%
CCOC(=O)c1c(CN2CCCCC2C)oc2ccc(OC)cc12 (stereo not drawn) | ? | ? | ? | i | ? | 21µM*
c1ccc(Oc2cccc(OCCCCN3CCCC3)c2)cc1 | -14% | i | 18µM* | i | -10% | ?
O=C(NCC(=O)N1CCN(S(=O)(=O)c2ccc3c(c2)OCCO3)CC1)c1ccccc1Cl | -6% | i | -20% | i | -4% | -12%
CCCNC(=O)C(Cc1ccc(C(F)(F)P(=O)(OCC)OCC)cc1)NC(=O)c1ccc(C#N)cc1 (stereo not drawn) | -1% | i | -29% | i | -1% | ?
CC(=O)N1CCCC1(C(=O)O)c1ccccc1 (stereo not drawn) | 7% | i | -12% | i | 13% | -5%
CCc1cc2ccc(C)cc2nc1SCC(=O)Nc1c[nH]c(=O)[nH]c1=O | -5% | i | ? | i | -1% | -14%
COc1ccc(CN2CCN(C3CCSCC3)CC2CCO)c(C)c1C (stereo not drawn) | -1% | i | 16µM* | i | -12% | 18µM*
O=[N+]([O-])c1ccc(S(=O)(=O)N2CCN(c3ccnc4cc(Cl)ccc34)CC2)cc1 | 11% | i | ? | i | -1% | 18µM*
Cc1ccc(C(=O)N2CCc3cc(CNC(=O)COc4ccccc4)ccc32)cc1 | / | / | 12µM* | / | / | 13µM*
O=S(=O)(c1ccc2c(c1)CCCC2)N1CCN(c2nc(-c3ccccc3)nc3ccccc23)CC1 | / | i | 10µM* | i | / | 10µM*
O=C(CSc1nnc(-c2ccco2)n1-c1ccccc1)N1CCN(C(=O)c2ccco2)CC1 | -2% | i | 23µM* | i | -23% | ?
COc1ccc(NC(=O)N2CC3(CCN(C(=O)c4cc(C(F)(F)F)cc(C(F)(F)F)c4)CC3)C2)cc1 | / | / | -6% | / | / | -3%
O=C(NCc1ccccc1)C1C(=O)Nc2ccccc2C(=O)N1c1ccc2c(c1)OCCO2 (stereo not drawn) | 5% | i | -28% | i | 0% | -5%
C/C(=N\NC1=NCCN1)c1ccc(Cl)cc1 | -23% | i | -37% | i | -17% | 1%
SMILES | HT1080NT lethal | KB-3-1 cytotox | TDP1 cell noCPT | KB-V1 cytotox | HT1080 IDH1KD tx | TDP1 cell CPT
Cc1oc(-c2ccc(Cl)cc2)nc1CN1CCC(C(=O)N2CCc3ccccc3C2)CC1 | 1% | i | 18µM* | i | -1% | 23µM*
CN(CC(=O)Nc1cccc(F)c1)C(=O)c1cn(-c2ccccc2)nc1-c1ccc(Cl)cc1 | 21µM* | i | ? | i | ? | ?
COc1ccc(OC)c(CNS(=O)(=O)c2ccc3c(c2)CCCN3C(C)=O)c1 | / | i | ? | i | / | ?
C=CCN(CC=C)c1ncnc2[nH]ncc12 | 3% | i | ? | i | 4% | ?
CNc1ccc(/C=C2\C=Cc3ccccc32)cc1OC | / | ? | ? | i | / | -5%
CC(=O)Oc1ccccc1C(=O)C=Cc1cccc([N+](=O)[O-])c1 | ? | 15µM* | 21µM* | 5.8µM* | 16µM* | 10µM*
CCC(C)NC(=O)c1ccc2nc(Cc3ccccc3)oc2c1 (stereo not drawn) | / | i | 15µM* | i | / | ?
CCC(C)c1ccc(S(=O)(=O)N2CCN(CC(O)CN3CCOCC3)CC2)cc1 (stereo not drawn) | 4% | i | 1% | 5.8µM* | 0% | -21%
O=C1c2ccccc2NC2(CCCCC2)N1N=C1CCCCC1 | 12% | i | -30% | i | 23% | -30%
CCS(=O)(=O)c1ncc(Cl)c(C(=O)NCc2ccc(OC)cc2)n1 | / | / | -100% | / | / | 1.6µM*
Cc1nnc(NC(=O)CCN2C(=O)C3CC=CCC3C2=O)s1 (stereo not drawn) | 6% | i | 8% | i | 4% | -8%
Cc1ccccc1/C=N/N1C(=O)CSC1=S | 14% | i | -20% | i | 1% | -14%
COc1ccc(NC(=O)/C(C#N)=C\c2ccc(N3CCOCC3)o2)cc1 | -17% | i | 21µM* | i | -2% | ?
Cc1ccc(C(=O)Nc2cccc(-c3cnc4ccccc4n3)c2)cc1 | -6% | i | -22% | i | 20% | -7%
COc1ccc(S(=O)(=O)NCc2ccncc2)cc1NC(=O)c1ccccc1 | ? | i | 16µM* | i | -17% | 21µM*
COc1ccc(CNCC(O)(c2ccc(Cl)cc2)c2ccc(Cl)cc2)cc1OC | ? | i | 6.5µM* | 7.3µM* | ? | 15µM*
